In PMC7862700, “An all-to-all approach to the identification of sequence-specific readers for epigenetic DNA modifications on cytosine”:

Experiments:
Experiment in all cases: DAPPL (digital affinity profiling via proximity ligation, sequencing); 10 mM Tris-HCl pH 7.5, 50 mM NaCl, 1 mM DTT, 4% glycerol, room temperature, 30 min; GST-TFs on glutathione beads, 16-mer random dsDNA library, 0.1% formaldehyde crosslink after washing; high values mean tight binding
Conditions in all cases: protein: recombinant; tags: N-terminal GST; dsDNA, one strand shown
[1] = molecular target: T1, FEV (Homo sapiens, UniProt Q99581 1-238)
T1 sequence: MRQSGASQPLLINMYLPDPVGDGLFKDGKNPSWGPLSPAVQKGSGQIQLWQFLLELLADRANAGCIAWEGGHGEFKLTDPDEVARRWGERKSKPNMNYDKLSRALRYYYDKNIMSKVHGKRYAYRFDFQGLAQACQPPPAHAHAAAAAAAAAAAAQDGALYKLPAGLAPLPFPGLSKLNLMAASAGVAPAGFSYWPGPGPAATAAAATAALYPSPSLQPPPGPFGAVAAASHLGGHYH
How it was run: (§1)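 A tag-only sample was pooled with DNA-barcoded human transcription factors that had been expressed in yeast as GST fusions and captured on glutathione beads. The pools were incubated for 30 min at room temperature with 200 nmole of a random double-stranded 16-mer DNA library in Tris/NaCl/DTT/glycerol buffer, then washed, crosslinked with 0.1% formaldehyde, proximity-ligated (BsaI/T4 ligase, 1 h, 37 °C), PCR-amplified and sequenced on an Illumina NextSeq500. Binding signal is each hexamer's read frequency for a factor divided by its frequency for the tag-only sample.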

[2] = molecular target: T2, SPIC (Homo sapiens, UniProt Q8N5J4 1-248)
T2 sequence: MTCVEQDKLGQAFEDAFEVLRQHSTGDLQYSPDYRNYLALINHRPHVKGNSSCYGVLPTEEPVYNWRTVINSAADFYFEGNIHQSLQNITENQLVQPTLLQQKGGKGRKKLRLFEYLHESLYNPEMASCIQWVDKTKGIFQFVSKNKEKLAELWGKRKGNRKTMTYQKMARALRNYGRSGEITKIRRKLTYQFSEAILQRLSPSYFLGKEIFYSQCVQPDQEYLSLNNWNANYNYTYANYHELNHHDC
How it was run: as §1

[3] = molecular target: T3, ERF (Homo sapiens, UniProt P50548 1-548)
T3 sequence: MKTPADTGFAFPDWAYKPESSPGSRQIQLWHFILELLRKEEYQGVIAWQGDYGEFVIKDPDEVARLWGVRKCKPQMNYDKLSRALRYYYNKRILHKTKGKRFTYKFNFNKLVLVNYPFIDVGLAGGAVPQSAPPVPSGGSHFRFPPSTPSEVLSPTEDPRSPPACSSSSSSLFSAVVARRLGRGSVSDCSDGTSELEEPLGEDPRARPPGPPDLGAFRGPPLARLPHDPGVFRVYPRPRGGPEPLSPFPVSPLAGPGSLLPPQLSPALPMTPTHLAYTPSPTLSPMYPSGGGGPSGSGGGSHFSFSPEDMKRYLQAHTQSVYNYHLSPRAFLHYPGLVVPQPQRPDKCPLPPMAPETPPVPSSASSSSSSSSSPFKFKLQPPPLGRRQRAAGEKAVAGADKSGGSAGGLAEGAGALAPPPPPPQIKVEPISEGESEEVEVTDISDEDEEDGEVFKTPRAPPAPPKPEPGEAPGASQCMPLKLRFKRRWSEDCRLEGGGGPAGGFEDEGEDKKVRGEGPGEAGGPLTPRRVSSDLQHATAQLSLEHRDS
How it was run: as §1

[4] = molecular target: T4, ETV3L (Homo sapiens, UniProt Q6ZN32 1-361)
T4 sequence: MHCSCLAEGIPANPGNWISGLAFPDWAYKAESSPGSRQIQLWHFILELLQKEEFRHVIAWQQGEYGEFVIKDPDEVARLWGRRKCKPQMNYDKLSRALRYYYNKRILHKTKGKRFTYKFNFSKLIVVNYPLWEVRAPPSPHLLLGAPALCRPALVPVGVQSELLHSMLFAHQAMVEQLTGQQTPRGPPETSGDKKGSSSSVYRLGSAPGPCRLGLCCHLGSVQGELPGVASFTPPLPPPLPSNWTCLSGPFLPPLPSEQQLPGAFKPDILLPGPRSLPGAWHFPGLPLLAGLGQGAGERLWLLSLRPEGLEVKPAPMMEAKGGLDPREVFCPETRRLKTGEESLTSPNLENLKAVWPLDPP
How it was run: as §1

[5] = molecular target: T5, SPDEF (Homo sapiens, UniProt O95238 1-335)
T5 sequence: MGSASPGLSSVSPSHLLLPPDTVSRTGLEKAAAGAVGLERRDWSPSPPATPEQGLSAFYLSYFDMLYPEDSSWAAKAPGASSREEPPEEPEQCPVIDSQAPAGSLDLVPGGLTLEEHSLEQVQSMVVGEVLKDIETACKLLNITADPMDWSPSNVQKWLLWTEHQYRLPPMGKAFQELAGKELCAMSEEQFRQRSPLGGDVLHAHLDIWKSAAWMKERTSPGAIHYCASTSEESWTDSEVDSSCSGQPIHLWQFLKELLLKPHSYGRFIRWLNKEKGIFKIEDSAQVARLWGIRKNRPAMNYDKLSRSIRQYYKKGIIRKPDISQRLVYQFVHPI
How it was run: as §1

[6] = molecular target: T6, ETV7 (Homo sapiens, UniProt Q9Y603 1-341)
T6 sequence: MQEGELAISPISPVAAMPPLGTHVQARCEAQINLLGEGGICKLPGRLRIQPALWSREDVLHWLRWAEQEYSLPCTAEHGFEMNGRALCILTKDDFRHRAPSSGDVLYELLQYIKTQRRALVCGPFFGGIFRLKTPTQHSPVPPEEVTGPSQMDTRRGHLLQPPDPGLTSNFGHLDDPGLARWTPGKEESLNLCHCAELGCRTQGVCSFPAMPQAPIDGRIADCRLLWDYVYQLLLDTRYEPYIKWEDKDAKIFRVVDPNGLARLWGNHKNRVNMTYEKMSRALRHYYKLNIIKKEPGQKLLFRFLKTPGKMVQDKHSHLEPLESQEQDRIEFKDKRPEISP
How it was run: as §1

[7] = molecular target: T7, ETV3 (Homo sapiens, UniProt P41162-2 1-143)
T7 sequence: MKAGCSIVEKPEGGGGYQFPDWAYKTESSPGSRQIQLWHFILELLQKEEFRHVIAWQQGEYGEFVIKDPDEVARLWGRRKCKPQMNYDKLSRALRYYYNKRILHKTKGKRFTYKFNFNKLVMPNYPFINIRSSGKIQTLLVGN
How it was run: as §1

[8] = molecular target: ETV6 (Homo sapiens, UniProt P41212 1-452)
How it was run: as §1

[9] = molecular target: T8, ELK4 (Homo sapiens, UniProt P28324-2 1-405)
T8 sequence: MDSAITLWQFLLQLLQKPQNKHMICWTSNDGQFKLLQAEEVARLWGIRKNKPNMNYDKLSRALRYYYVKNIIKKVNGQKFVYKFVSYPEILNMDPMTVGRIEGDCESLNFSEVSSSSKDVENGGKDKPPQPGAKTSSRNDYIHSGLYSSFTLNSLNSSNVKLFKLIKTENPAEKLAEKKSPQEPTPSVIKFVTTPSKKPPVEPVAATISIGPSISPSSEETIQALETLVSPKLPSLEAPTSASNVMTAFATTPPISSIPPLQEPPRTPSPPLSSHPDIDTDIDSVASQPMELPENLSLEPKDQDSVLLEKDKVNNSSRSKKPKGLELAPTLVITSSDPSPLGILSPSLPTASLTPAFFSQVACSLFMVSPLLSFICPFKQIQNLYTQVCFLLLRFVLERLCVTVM
How it was run: as §1

[10] = molecular target: T9, ETV2 (Homo sapiens, UniProt O00321 1-342)
T9 sequence: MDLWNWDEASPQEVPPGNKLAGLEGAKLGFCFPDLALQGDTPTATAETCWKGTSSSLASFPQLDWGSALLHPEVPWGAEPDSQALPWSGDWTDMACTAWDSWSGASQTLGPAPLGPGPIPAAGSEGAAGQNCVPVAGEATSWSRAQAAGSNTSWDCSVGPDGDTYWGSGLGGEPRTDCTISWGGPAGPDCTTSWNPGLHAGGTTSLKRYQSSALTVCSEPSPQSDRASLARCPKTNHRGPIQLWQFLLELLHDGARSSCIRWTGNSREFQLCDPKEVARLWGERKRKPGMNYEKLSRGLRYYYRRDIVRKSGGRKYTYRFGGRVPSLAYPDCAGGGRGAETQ
How it was run: as §1

[11] = molecular target: T10, GABPA (Homo sapiens, UniProt Q06546 1-454)
T10 sequence: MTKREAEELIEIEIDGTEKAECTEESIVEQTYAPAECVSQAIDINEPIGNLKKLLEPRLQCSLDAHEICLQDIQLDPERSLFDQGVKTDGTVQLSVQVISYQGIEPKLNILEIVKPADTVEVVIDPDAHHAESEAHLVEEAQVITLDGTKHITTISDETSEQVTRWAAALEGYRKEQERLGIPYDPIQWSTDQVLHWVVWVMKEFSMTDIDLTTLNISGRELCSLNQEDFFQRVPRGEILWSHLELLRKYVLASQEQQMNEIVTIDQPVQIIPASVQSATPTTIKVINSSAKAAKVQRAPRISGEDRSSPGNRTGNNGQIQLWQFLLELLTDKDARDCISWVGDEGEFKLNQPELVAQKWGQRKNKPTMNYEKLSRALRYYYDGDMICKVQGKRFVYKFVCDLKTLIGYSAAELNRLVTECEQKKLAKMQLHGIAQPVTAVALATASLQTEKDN
How it was run: as §1

[12] = molecular target: T11, ERG (Homo sapiens, UniProt P11308 1-479)
T11 sequence: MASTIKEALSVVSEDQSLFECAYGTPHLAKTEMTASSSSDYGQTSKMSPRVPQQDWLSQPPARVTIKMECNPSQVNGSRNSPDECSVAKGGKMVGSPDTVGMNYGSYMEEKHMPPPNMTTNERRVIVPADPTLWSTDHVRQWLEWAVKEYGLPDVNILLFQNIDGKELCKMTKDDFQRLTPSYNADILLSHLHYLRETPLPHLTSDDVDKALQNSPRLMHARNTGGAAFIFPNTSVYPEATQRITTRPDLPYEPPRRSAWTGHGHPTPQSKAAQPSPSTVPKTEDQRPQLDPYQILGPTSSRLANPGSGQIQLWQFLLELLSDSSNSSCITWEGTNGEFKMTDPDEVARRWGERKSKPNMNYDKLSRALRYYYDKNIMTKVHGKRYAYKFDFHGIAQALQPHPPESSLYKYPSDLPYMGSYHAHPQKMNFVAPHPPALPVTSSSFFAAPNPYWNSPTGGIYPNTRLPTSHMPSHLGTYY
How it was run: as §1

[13] = molecular target: ETV1 (Homo sapiens, UniProt P50549 1-477)
How it was run: as §1

[14] = molecular target: T12, ETS2 (Homo sapiens, UniProt P15036 1-469)
T12 sequence: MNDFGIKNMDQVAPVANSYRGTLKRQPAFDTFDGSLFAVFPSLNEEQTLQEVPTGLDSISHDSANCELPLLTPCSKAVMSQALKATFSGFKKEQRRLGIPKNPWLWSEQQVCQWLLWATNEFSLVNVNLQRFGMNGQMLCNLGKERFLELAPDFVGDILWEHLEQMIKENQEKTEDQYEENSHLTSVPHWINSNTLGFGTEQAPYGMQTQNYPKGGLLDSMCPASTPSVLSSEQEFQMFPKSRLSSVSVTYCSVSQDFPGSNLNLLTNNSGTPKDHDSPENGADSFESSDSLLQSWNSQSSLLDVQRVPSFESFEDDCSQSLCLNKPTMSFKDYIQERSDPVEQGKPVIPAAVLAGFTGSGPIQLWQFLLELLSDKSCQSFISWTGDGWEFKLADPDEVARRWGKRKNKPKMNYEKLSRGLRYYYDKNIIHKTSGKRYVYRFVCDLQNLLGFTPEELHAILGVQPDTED
How it was run: as §1

Chain of ETV6 (P41212 whole entry): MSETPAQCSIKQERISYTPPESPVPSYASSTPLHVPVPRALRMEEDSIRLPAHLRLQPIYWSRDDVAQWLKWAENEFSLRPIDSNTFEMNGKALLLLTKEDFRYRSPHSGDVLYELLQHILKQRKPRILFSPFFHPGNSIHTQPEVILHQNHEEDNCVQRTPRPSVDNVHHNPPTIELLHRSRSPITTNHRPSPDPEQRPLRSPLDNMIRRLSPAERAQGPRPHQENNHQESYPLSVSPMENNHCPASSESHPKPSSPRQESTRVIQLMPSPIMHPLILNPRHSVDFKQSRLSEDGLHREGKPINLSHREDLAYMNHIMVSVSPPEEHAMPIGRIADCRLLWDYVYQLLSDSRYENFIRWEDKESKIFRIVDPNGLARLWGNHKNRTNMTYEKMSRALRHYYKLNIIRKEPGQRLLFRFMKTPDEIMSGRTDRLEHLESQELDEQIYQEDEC
Chain of ETV1 (P50549 whole entry): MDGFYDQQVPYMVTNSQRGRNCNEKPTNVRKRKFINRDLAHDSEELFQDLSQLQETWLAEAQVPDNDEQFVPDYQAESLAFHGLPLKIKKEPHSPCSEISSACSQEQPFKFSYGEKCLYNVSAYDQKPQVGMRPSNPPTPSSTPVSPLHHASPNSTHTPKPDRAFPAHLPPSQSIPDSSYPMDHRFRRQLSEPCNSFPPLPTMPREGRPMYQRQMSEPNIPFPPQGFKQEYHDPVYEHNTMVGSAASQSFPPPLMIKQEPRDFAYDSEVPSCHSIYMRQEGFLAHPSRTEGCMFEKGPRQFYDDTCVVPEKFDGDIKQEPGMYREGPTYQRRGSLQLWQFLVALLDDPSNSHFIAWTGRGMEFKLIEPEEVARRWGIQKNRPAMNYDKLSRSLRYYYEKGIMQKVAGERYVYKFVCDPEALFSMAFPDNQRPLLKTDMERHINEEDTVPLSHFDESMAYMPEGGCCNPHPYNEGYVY

In the case of GCGACA, the binding signal [1] is reported as 1.02 fold enrichment (6-mer frequency, TF over GST control), the binding signal [2] is reported as 1.03 fold enrichment (6-mer frequency, TF over GST control) and the binding signal [3] is reported as 1.04 fold enrichment (6-mer frequency, TF over GST control). For the same sequence, the binding signal [4] was 1.04 fold enrichment (6-mer frequency, TF over GST control), the binding signal [5] was 1 fold enrichment (6-mer frequency, TF over GST control) and the binding signal [6] was 1.05 fold enrichment (6-mer frequency, TF over GST control). For the same sequence, the binding signal [7] was 1.01 fold enrichment (6-mer frequency, TF over GST control) and the binding signal [8] was 1.04 fold enrichment (6-mer frequency, TF over GST control).

CGACAG was tested, and the binding signal [2] was 1.01 fold enrichment (6-mer frequency, TF over GST control), the binding signal [9] was 1.03 fold enrichment (6-mer frequency, TF over GST control) and the binding signal [10] was 1.07 fold enrichment (6-mer frequency, TF over GST control). For the same sequence, the binding signal [3] was 1.07 fold enrichment (6-mer frequency, TF over GST control), the binding signal [5] was 1.01 fold enrichment (6-mer frequency, TF over GST control) and the binding signal [6] was 1.08 fold enrichment (6-mer frequency, TF over GST control).

With AGTTTG the binding signal [2] was 1.06 fold enrichment (6-mer frequency, TF over GST control), the binding signal [9] was 1.03 fold enrichment (6-mer frequency, TF over GST control) and the binding signal [3] was 1.01 fold enrichment (6-mer frequency, TF over GST control).

CGTCAT was tested, and the binding signal [11] was 1.03 fold enrichment (6-mer frequency, TF over GST control), the binding signal [12] was 1.02 fold enrichment (6-mer frequency, TF over GST control) and the binding signal [2] was 1.05 fold enrichment (6-mer frequency, TF over GST control). The binding signal [9] was 1.09 fold enrichment (6-mer frequency, TF over GST control), the binding signal [13] was 1.09 fold enrichment (6-mer frequency, TF over GST control) and the binding signal [14] was 1.03 fold enrichment (6-mer frequency, TF over GST control).
